# Test results: the supplement of paper PMC4466140
# Tests used:
# Assay in all cases: SPOT peptide array binding signal intensity (averaged, normalized) (arbitrary units (background-subtracted, floor 0; scale differs between SH3 domains)); higher = stronger binding of the SH3 domain to the peptide
# AgAbp1 = molecular target: AgAbp1
# Procedure, shortened: (§1)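 Binding signal refers to normalized, background-subtracted spot intensity averaged over replicates, expressed in arbitrary units that differ between domains. GST-fused SH3 domains from four yeast species were incubated at 10 μg/ml overnight at 4°C on cellulose membranes of synthetic 15-mer peptides with cysteines replaced by serines. Bound protein was detected with anti-GST antibody, an HRP anti-mouse secondary and luminol, and quantified with Genespotter.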
# AgBbc1 = molecular target: AgBbc1
# Procedure, shortened: as §1
# AgBem1-D1 = molecular target: AgBem1-D1
# Procedure, shortened: as §1
# AgBzz1-D1 = molecular target: AgBzz1-D1
# Procedure, shortened: as §1
# AgBzz1-D2 = molecular target: AgBzz1-D2
# Procedure, shortened: as §1
# AgCyk3 = molecular target: AgCyk3
# Procedure, shortened: as §1
# AgFus1 = molecular target: AgFus1
# Procedure, shortened: as §1
# AgHof1 = molecular target: AgHof1
# Procedure, shortened: as §1
# AgHse1 = molecular target: AgHse1
# Procedure, shortened: as §1
# AgLsb1 = molecular target: AgLsb1
# Procedure, shortened: as §1
# AgLsb4 = molecular target: AgLsb4
# Procedure, shortened: as §1
# AgMyo5 = molecular target: AgMyo5
# Procedure, shortened: as §1
# AgNbp2 = molecular target: AgNbp2
# Procedure, shortened: as §1
# AgRvs167 = molecular target: AgRvs167
# Procedure, shortened: as §1
# AgSho1 = molecular target: AgSho1
# Procedure, shortened: as §1
# AgSla1-D1-D2 = molecular target: AgSla1-D1-D2
# Procedure, shortened: as §1
# AgSla1-D3 = molecular target: AgSla1-D3
# Procedure, shortened: as §1
# CaAbp1-D1 = molecular target: CaAbp1-D1
# Procedure, shortened: as §1
# CaAbp1-D2 = molecular target: CaAbp1-D2
# Procedure, shortened: as §1
# CaBbc1 = molecular target: CaBbc1
# Procedure, shortened: as §1
# CaBem1-D1 = molecular target: CaBem1-D1
# Procedure, shortened: as §1
# CaBzz1-D1 = molecular target: CaBzz1-D1
# Procedure, shortened: as §1
# CaBzz1-D2 = molecular target: CaBzz1-D2
# Procedure, shortened: as §1
# CaCyk3 = molecular target: CaCyk3
# Procedure, shortened: as §1
# CaFus1 = molecular target: CaFus1
# Procedure, shortened: as §1
# CaHof1 = molecular target: CaHof1
# Procedure, shortened: as §1
# CaHse1 = molecular target: CaHse1
# Procedure, shortened: as §1
# CaLsb1 = molecular target: CaLsb1
# Procedure, shortened: as §1
# CaLsb4 = molecular target: CaLsb4
# Procedure, shortened: as §1
# CaMyo5 = molecular target: CaMyo5
# Procedure, shortened: as §1
# CaNbp2 = molecular target: CaNbp2
# Procedure, shortened: as §1
# CaRvs167 = molecular target: CaRvs167
# Procedure, shortened: as §1
# CaRvs167-3 = molecular target: CaRvs167-3
# Procedure, shortened: as §1
# CaSho1 = molecular target: CaSho1
# Procedure, shortened: as §1
# CaSla1-D1-D2 = molecular target: CaSla1-D1-D2
# Procedure, shortened: as §1
# CaSla1-D3 = molecular target: CaSla1-D3
# Procedure, shortened: as §1
# ScAbp1 = molecular target: ScAbp1
# Procedure, shortened: as §1
# ScBbc1 = molecular target: ScBbc1
# Procedure, shortened: as §1
# ScBem1-D1 = molecular target: ScBem1-D1
# Procedure, shortened: as §1
# ScBzz1-D1 = molecular target: ScBzz1-D1
# Procedure, shortened: as §1
# ScBzz1-D2 = molecular target: ScBzz1-D2
# Procedure, shortened: as §1
# ScCyk3 = molecular target: ScCyk3
# Procedure, shortened: as §1
# ScFus1 = molecular target: ScFus1
# Procedure, shortened: as §1
# ScHof1 = molecular target: ScHof1
# Procedure, shortened: as §1
# ScHse1 = molecular target: ScHse1
# Procedure, shortened: as §1
# ScLsb1 = molecular target: ScLsb1
# Procedure, shortened: as §1
# ScLsb2 = molecular target: ScLsb2
# Procedure, shortened: as §1
# ScLsb3 = molecular target: ScLsb3
# Procedure, shortened: as §1
# ScLsb4 = molecular target: ScLsb4
# Procedure, shortened: as §1
# ScMyo3 = molecular target: ScMyo3
# Procedure, shortened: as §1
# ScMyo5 = molecular target: ScMyo5
# Procedure, shortened: as §1
# ScNbp2 = molecular target: ScNbp2
# Procedure, shortened: as §1
# ScPex13 = molecular target: ScPex13
# Procedure, shortened: as §1
# ScRvs167 = molecular target: ScRvs167
# Procedure, shortened: as §1
# ScSho1 = molecular target: ScSho1
# Procedure, shortened: as §1
# ScSla1-D1-D2 = molecular target: ScSla1-D1-D2
# Procedure, shortened: as §1
# ScSla1-D3 = molecular target: ScSla1-D3
# Procedure, shortened: as §1
# SpAbp1-D1 = molecular target: SpAbp1-D1
# Procedure, shortened: as §1
# SpBbc1 = molecular target: SpBbc1
# Procedure, shortened: as §1
# SpBzz1-D1 = molecular target: SpBzz1-D1
# Procedure, shortened: as §1
# SpBzz1-D2 = molecular target: SpBzz1-D2
# Procedure, shortened: as §1
# SpCyk3 = molecular target: SpCyk3
# Procedure, shortened: as §1
# SpHof1 = molecular target: SpHof1
# Procedure, shortened: as §1
# SpHof1-2 = molecular target: SpHof1-2
# Procedure, shortened: as §1
# SpHof1-3 = molecular target: SpHof1-3
# Procedure, shortened: as §1
# SpHse1 = molecular target: SpHse1
# Procedure, shortened: as §1
# SpLsb1 = molecular target: SpLsb1
# Procedure, shortened: as §1
# SpLsb4 = molecular target: SpLsb4
# Procedure, shortened: as §1
# SpMyo1 = molecular target: SpMyo1
# Procedure, shortened: as §1
# SpNbp2 = molecular target: SpNbp2
# Procedure, shortened: as §1
# SpPex13 = molecular target: SpPex13
# Procedure, shortened: as §1
# SpRvs167 = molecular target: SpRvs167
# Procedure, shortened: as §1
# SpSla1-D1-D2 = molecular target: SpSla1-D1-D2
# Procedure, shortened: as §1
# SpSla1-D3 = molecular target: SpSla1-D3
# Procedure, shortened: as §1
binder,measurement,setting,value
DTFLPPPPPPPSNFE,SPOT peptide array binding signal intensity,AgAbp1,2
same,SPOT peptide array binding signal intensity,AgBbc1,≤ 0
same,SPOT peptide array binding signal intensity,AgBem1-D1,≤ 0
same,SPOT peptide array binding signal intensity,AgBzz1-D1,≤ 0
same,SPOT peptide array binding signal intensity,AgBzz1-D2,≤ 0
same,SPOT peptide array binding signal intensity,AgCyk3,1
same,SPOT peptide array binding signal intensity,AgFus1,≤ 0
same,SPOT peptide array binding signal intensity,AgHof1,23.5
same,SPOT peptide array binding signal intensity,AgHse1,4.5
same,SPOT peptide array binding signal intensity,AgLsb1,≤ 0
same,SPOT peptide array binding signal intensity,AgLsb4,≤ 0
same,SPOT peptide array binding signal intensity,AgMyo5,1100
same,SPOT peptide array binding signal intensity,AgNbp2,≤ 0
same,SPOT peptide array binding signal intensity,AgRvs167,1.33
same,SPOT peptide array binding signal intensity,AgSho1,≤ 0
same,SPOT peptide array binding signal intensity,AgSla1-D1-D2,≤ 0
same,SPOT peptide array binding signal intensity,AgSla1-D3,0.5
same,SPOT peptide array binding signal intensity,CaAbp1-D1,≤ 0
same,SPOT peptide array binding signal intensity,CaAbp1-D2,≤ 0
same,SPOT peptide array binding signal intensity,CaBbc1,≤ 0
same,SPOT peptide array binding signal intensity,CaBem1-D1,≤ 0
same,SPOT peptide array binding signal intensity,CaBzz1-D1,108
same,SPOT peptide array binding signal intensity,CaBzz1-D2,11.8
same,SPOT peptide array binding signal intensity,CaCyk3,≤ 0
same,SPOT peptide array binding signal intensity,CaFus1,≤ 0
same,SPOT peptide array binding signal intensity,CaHof1,≤ 0
same,SPOT peptide array binding signal intensity,CaHse1,3.25
same,SPOT peptide array binding signal intensity,CaLsb1,≤ 0
same,SPOT peptide array binding signal intensity,CaLsb4,≤ 0
same,SPOT peptide array binding signal intensity,CaMyo5,11.5
same,SPOT peptide array binding signal intensity,CaNbp2,≤ 0
same,SPOT peptide array binding signal intensity,CaRvs167,0.5
same,SPOT peptide array binding signal intensity,CaRvs167-3,≤ 0
same,SPOT peptide array binding signal intensity,CaSho1,12
same,SPOT peptide array binding signal intensity,CaSla1-D1-D2,≤ 0
same,SPOT peptide array binding signal intensity,CaSla1-D3,≤ 0
same,SPOT peptide array binding signal intensity,ScAbp1,≤ 0
same,SPOT peptide array binding signal intensity,ScBbc1,≤ 0
same,SPOT peptide array binding signal intensity,ScBem1-D1,≤ 0
same,SPOT peptide array binding signal intensity,ScBzz1-D1,2.5
same,SPOT peptide array binding signal intensity,ScBzz1-D2,≤ 0
same,SPOT peptide array binding signal intensity,ScCyk3,≤ 0
same,SPOT peptide array binding signal intensity,ScFus1,≤ 0
same,SPOT peptide array binding signal intensity,ScHof1,25.5
same,SPOT peptide array binding signal intensity,ScHse1,≤ 0
same,SPOT peptide array binding signal intensity,ScLsb1,≤ 0
same,SPOT peptide array binding signal intensity,ScLsb2,≤ 0
same,SPOT peptide array binding signal intensity,ScLsb3,≤ 0
same,SPOT peptide array binding signal intensity,ScLsb4,≤ 0
same,SPOT peptide array binding signal intensity,ScMyo3,2140
same,SPOT peptide array binding signal intensity,ScMyo5,1690
same,SPOT peptide array binding signal intensity,ScNbp2,≤ 0
same,SPOT peptide array binding signal intensity,ScPex13,140
same,SPOT peptide array binding signal intensity,ScRvs167,1
same,SPOT peptide array binding signal intensity,ScSho1,≤ 0
same,SPOT peptide array binding signal intensity,ScSla1-D1-D2,≤ 0
same,SPOT peptide array binding signal intensity,ScSla1-D3,≤ 0
same,SPOT peptide array binding signal intensity,SpAbp1-D1,≤ 0
same,SPOT peptide array binding signal intensity,SpBbc1,≤ 0
same,SPOT peptide array binding signal intensity,SpBzz1-D1,1360
same,SPOT peptide array binding signal intensity,SpBzz1-D2,6.5
same,SPOT peptide array binding signal intensity,SpCyk3,≤ 0
same,SPOT peptide array binding signal intensity,SpHof1,≤ 0
same,SPOT peptide array binding signal intensity,SpHof1-2,6.75
same,SPOT peptide array binding signal intensity,SpHof1-3,≤ 0
same,SPOT peptide array binding signal intensity,SpHse1,12.5
same,SPOT peptide array binding signal intensity,SpLsb1,≤ 0
same,SPOT peptide array binding signal intensity,SpLsb4,≤ 0
same,SPOT peptide array binding signal intensity,SpMyo1,1100
same,SPOT peptide array binding signal intensity,SpNbp2,≤ 0
same,SPOT peptide array binding signal intensity,SpPex13,≤ 0
same,SPOT peptide array binding signal intensity,SpRvs167,2
same,SPOT peptide array binding signal intensity,SpSla1-D1-D2,≤ 0
same,SPOT peptide array binding signal intensity,SpSla1-D3,≤ 0
